Measured values as given in PubChem BioAssay (Tox21).
Inconclusive results are not listed. Active and inactive are the calls of the source. Unless noted, the call rests on the fitted dose curve; in most records, active means well fitted curve in the direction sought with a large enough effect in the repeat runs; inconclusive means weak or mixed curves; inactive means no such curve, though single readings can be large; an effect the other way counts as inactive or inconclusive.

What was measured:
[1] = qHTS assay to identify small molecule agonists of the estrogen related receptor (ERR) signaling pathway from Tox21 library (AID 1224849; calls by dose curve; further: nearly all actives have a fitted effect of over 15% in size); conditions: ERR reporter cell line, ONE-Glo luciferase, 18 h; at 92.4 µM (top of the series) unless noted
Summary of the method: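 Luminescent agonist read-out (One-Glo, 30-minute room-temperature incubation) following 18-hour compound treatment at 37 C of the ERR cell line, which had been plated 6 hours before dosing.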

[2] = qHTS RealTime-Glo MT Cell Viability Assay in HEK293 cells - 32 hour (AID 1224868); further: nearly all actives have a fitted effect of over 50% in size; further: potency means the concentration at half of the fitted maximal effect; on activity change, negative = cytotoxic: top concentration of the series differs between compounds
Summary of the method: (§1)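 Viability tracked continuously by luminescence as live cells reduce a prosubstrate for NanoLuc; HEK293 cells preincubated 5 h, compound-treated at 37 C, and read at 0, 8, 16, 24, 32 and 40 h.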

[3] = A CellTox Green Cytotoxicity Assay to monitor cytotoxicity in HEK293 cells - 0 hour (AID 1224869); further: nearly all actives have a fitted effect of over 50% in size; further: potency means the concentration at half of the fitted maximal effect
Summary of the method: (§2)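 Fluorescence from a DNA-binding dye excluded by viable cells was measured repeatedly in the same HEK293 wells (600 cells/well) during continuous compound exposure at 37 C. Each assay gives one read point: 0, 8, 16, 24, 32 or 40 h.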

[4] = A CellTox Green Cytotoxicity Assay to monitor cytotoxicity in HEK293 cells - 40 hour (AID 1224871); further: nearly all actives have a fitted effect of over 45% in size; further: potency means the concentration at half of the fitted maximal effect
Summary of the method: as §2

[5] = qHTS RealTime-Glo MT Cell Viability Assay in HEK293 cells - 16 hour (AID 1224872); further: nearly all actives have a fitted effect of over 50% in size; further: potency means the concentration at half of the fitted maximal effect; on activity change, negative = cytotoxicity: top concentration of the series differs between compounds
Summary of the method: as §1

[6] = qHTS RealTime-Glo MT Cell Viability Assay in HEK293 cells - 40 hour (AID 1224874); conditions: RealTime-Glo luminescence; max response: hits give low values; further: nearly all actives have a fitted effect of over 50% in size; further: potency means the concentration at half of the fitted maximal effect
Summary of the method: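 Luminescence, which tracks viable cell number through reduction of the prosubstrate to a NanoLuc substrate, was read over continuous 37 C culture. Cells (600/well) were premixed with reagent and rested 5 h before 23 nL of compound in DMSO was pinned.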

[7] = A CellTox Green Cytotoxicity Assay to monitor cytotoxicity in HEK293 cells - 24 hour (AID 1224875); further: nearly all actives have a fitted effect of over 45% in size; further: potency means the concentration at half of the fitted maximal effect
Summary of the method: as §2

[8] = qHTS RealTime-Glo MT Cell Viability Assay in HepG2 cells - 24 hour (AID 1224867); further: nearly all actives have a fitted effect of over 50% in size; further: potency means the concentration at half of the fitted maximal effect
Summary of the method: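 Viability was tracked continuously by NanoLuc luminescence from prosubstrate reduced by living HepG2 cells, at successive time points over 40 h of compound exposure. Cells with reagent were preincubated 5 h at 37 °C before compound addition.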

[9] = qHTS RealTime-Glo MT Cell Viability Assay in HepG2 cells - 40 hour (AID 1224870); further: nearly all actives have a fitted effect of over 50% in size; further: potency means the concentration at half of the fitted maximal effect
Summary of the method: (§3)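 HepG2 cells mixed with RealTime-Glo MT reagents (NanoLuc plus cell-permeant prosubstrate) were seeded at 600 cells/well, incubated 5 h at 37 C/5% CO2, then pinned with compounds in DMSO; nonlytic luminescence tracked viability during 40 h treatment.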

[10] = qHTS RealTime-Glo MT Cell Viability Assay in HepG2 cells - 8 hour (AID 1224873); further: nearly all actives have a fitted effect of over 55% in size; further: potency means the concentration at half of the fitted maximal effect
Summary of the method: as §3
On the % scale 0 is the no-effect control and ±100 the full control effect.

C=CCc1cc(S(=O)(=O)c2ccc(O)c(CC=C)c2)ccc1O
active: Potency [2] 27.5 µM | Potency [5] 27.5 µM | Potency [6] 24.5 µM
inactive: activity change, positive = activation [1] -45.3% | Potency [3] | Potency [4] | Potency [7]

NC(=O)C1CO1 (stereo not drawn)
inactive: Potency [8] | Potency [2] | Potency [3] | Potency [9] | Potency [4] | Potency [5] | Potency [10] | max response [6] 3.16% | Potency [7]

CN1CCN(CCCN2c3ccccc3Sc3ccc(C(F)(F)F)cc32)CC1
active: Potency [4] 26.8 µM | Potency [6] 23.9 µM | Potency [7] 23.9 µM
inactive: activity change, positive = activation [1] -69.1% [at 42.5 µM] | Potency [3]

O=C1OC(=O)c2cc(-c3ccc4c(c3)C(=O)OC4=O)ccc21
inactive: Potency [8] | Potency [2] | Potency [3] | Potency [9] | Potency [4] | Potency [5] | Potency [10] | max response [6] 0.595% | Potency [7]

CCOC(=O)[C@H](O)[C@@H](O)C(=O)OCC
inactive: Potency [8] | Potency [2] | Potency [3] | Potency [9] | Potency [4] | Potency [5] | Potency [10] | max response [6] 5.68% | Potency [7]

CCOc1nc(F)cc2nc(S(=O)(=O)Nc3c(Cl)cccc3C(=O)OC)nn12
inactive: Potency [8] | Potency [2] | Potency [3] | Potency [9] | Potency [4] | Potency [5] | Potency [10] | max response [6] 9.81% | Potency [7]

Brc1cc(Br)cc(Br)c1
inactive: Potency [8] | Potency [2] | Potency [3] | Potency [9] | Potency [4] | Potency [5] | Potency [10] | max response [6] 0.239% | Potency [7]

Clc1nc(C(Cl)(Cl)Cl)c(Cl)c(Cl)c1Cl
active: Potency [9] 54.9 µM | Potency [6] 0.011 µM
inactive: activity change, positive = activation [1] -54% | Potency [2] | Potency [3] | Potency [10]

C=C(C)C1CCC(C)CC1O (stereo not drawn)
inactive: Potency [8] | Potency [2] | Potency [3] | Potency [9] | Potency [4] | Potency [5] | Potency [10] | max response [6] 5.16% | Potency [7]

CCCCCCCCCCCCN1CCCC1=O
inactive: activity change, positive = activation [1] -16.7% | Potency [3] | Potency [9]

COc1cc(/C=C/C(=O)CC(=O)/C=C/c2ccc(O)c(OC)c2)ccc1O
active: Potency [2] 24.7 µM | Potency [3] 22 µM | Potency [4] 24.7 µM | Potency [6] 22 µM | Potency [7] 43.9 µM
inactive: activity change, positive = activation [1] -73.6%

COc1cc(C(C)C)ccc1C
inactive: activity change, negative = cytotoxicity [8] 0.531% [at 15.8 µM] | activity change, negative = cytotoxic [2] 4.56% [at 15.8 µM] | cytotoxicity [3] -0.495% [at 15.8 µM] | activity change, negative = cytotoxic [9] 19.4% [at 15.8 µM] | cytotoxicity increase [4] -5.42% [at 15.8 µM] | activity change, negative = cytotoxicity [5] -1.07% [at 15.8 µM] | viability change, negative = cytotoxic [10] -7.86% [at 15.8 µM] | max response [6] -0.423% | activity change [7] -1.5% [at 15.8 µM, hits give high values]

C=C1C(CCl)(CCl)C2(Cl)C(Cl)C(Cl)C1(Cl)C2(Cl)Cl (stereo not drawn)
active: Potency [4] 48.4 µM | Potency [5] 48.4 µM | Potency [7] 54.3 µM
inactive: activity change, positive = activation [1] -73.9% | Potency [3] | Potency [9]

Cc1cc(F)ccc1-c1cc(N2CC[C@@H](O)[C@H]2CO)ncc1N(C)C(=O)C(C)(C)c1cc(C(F)(F)F)cc(C(F)(F)F)c1
active: Potency [8] 38.3 µM | Potency [2] 17.1 µM | Potency [9] 43 µM | Potency [4] 43 µM | Potency [5] 30.4 µM | Potency [10] 38.3 µM | Potency [6] 17.1 µM
inactive: Potency [3]

O=C(CCCCCCCCc1cccnc1)N1CCC(C=C(c2ccccc2)c2ccccc2)CC1
inactive: activity change, positive = activation [1] -69.2% | Potency [3] | Potency [7]
active: Potency [5] 21.9 µM | Potency [10] 49 µM | Potency [6] 21.9 µM

c1ccc(C[P+](c2ccccc2)(c2ccccc2)c2ccccc2)cc1
inactive: activity change, positive = activation [1] -56.8% | Potency [3] | Potency [9] | Potency [10] | Potency [7]
active: Potency [2] 1.55 µM | Potency [4] 4.9 µM | Potency [6] 1.38 µM

C1CCSC1
inactive: activity change, positive = activation [1] 0.687% | Potency [3] | Potency [9] | Potency [4] | Potency [10] | Potency [7]

CN1CCN(C)CC1
inactive: Potency [8] | Potency [2] | Potency [3] | Potency [9] | Potency [4] | Potency [5] | Potency [10] | max response [6] 7.77% | Potency [7]

c1ccc(-c2ccc(C(c3ccccc3)n3ccnc3)cc2)cc1 (stereo not drawn)
inactive: activity change, positive = activation [1] -54.4% [at 42.5 µM] | Potency [3] | Potency [9] | Potency [4] | Potency [10] | Potency [7]
active: Potency [2] 30.1 µM | Potency [6] 26.8 µM

C=CC(C)(C)O
inactive: Potency [8] | Potency [2] | Potency [3] | Potency [9] | Potency [4] | Potency [5] | Potency [10] | max response [6] 6.97% | Potency [7]

O=C(Nc1ccccc1)c1cc(Cl)ccc1O
inactive: activity change, positive = activation [1] -16.2% | Potency [3] | Potency [10] | Potency [7]
active: Potency [9] 49 µM | Potency [6] 21.9 µM

O=C1OCc2ccccc21
inactive: Potency [8] | Potency [2] | Potency [3] | Potency [9] | Potency [4] | Potency [5] | Potency [10] | max response [6] 15.2% | Potency [7]

C/C=C/C(=O)OCC(C)C
inactive: Potency [8] | Potency [2] | Potency [3] | Potency [9] | Potency [4] | Potency [5] | Potency [10] | max response [6] 5.85% | Potency [7]

COc1cc2ncnc(Nc3cccc(Cl)c3)c2cc1OC
inactive: activity change, negative = cytotoxicity [8] -0.467% [at 15.8 µM] | activity change, negative = cytotoxic [2] 0.667% [at 15.8 µM] | cytotoxicity [3] -7.5% [at 15.8 µM] | activity change, negative = cytotoxic [9] 25.7% [at 15.8 µM] | cytotoxicity increase [4] -0.731% [at 15.8 µM] | activity change, negative = cytotoxicity [5] -3.69% [at 15.8 µM] | viability change, negative = cytotoxic [10] -19.1% [at 15.8 µM] | max response [6] -0.219% | activity change [7] -0.939% [at 15.8 µM, hits give high values]

CCC(O)CO (stereo not drawn)
inactive: Potency [8] | Potency [2] | Potency [3] | Potency [9] | Potency [4] | Potency [5] | Potency [10] | max response [6] -1.31% | Potency [7]

CCOC(=O)OC(=O)OCC
inactive: Potency [8] | Potency [2] | Potency [3] | Potency [9] | Potency [4] | Potency [5] | Potency [10] | max response [6] 18.5% | Potency [7]

O=c1cc[nH]cc1
inactive: Potency [8] | Potency [2] | Potency [3] | Potency [9] | Potency [4] | Potency [10] | max response [6] 1.32% | Potency [7]

CCSCC
inactive: Potency [8] | Potency [2] | Potency [3] | Potency [9] | Potency [4] | Potency [5] | Potency [10] | max response [6] 8.26% | Potency [7]

Nc1ccc(Cl)c([N+](=O)[O-])c1
inactive: Potency [8] | Potency [2] | Potency [3] | Potency [9] | Potency [4] | Potency [10] | max response [6] -19.2% | Potency [7]

Cn1c(=O)[nH]c2ncn(C)c2c1=O
inactive: Potency [8] | Potency [3] | Potency [9] | Potency [4] | Potency [5] | Potency [10] | max response [6] 3.46% | Potency [7]

Cc1ccc(N=Nc2c(O)ccc3ccccc23)c(C)c1
inactive: Potency [8] | Potency [3] | Potency [9] | Potency [4] | Potency [10] | max response [6] -8.3% | Potency [7]

CC(C)(c1ccc(Oc2ccc(N)cc2)cc1)c1ccc(Oc2ccc(N)cc2)cc1
inactive: Potency [8] | Potency [3] | Potency [9] | Potency [4] | Potency [7]
active: Potency [6] 21.9 µM

C=Cc1ccc(O)c(OC)c1
inactive: Potency [8] | Potency [2] | Potency [3] | Potency [9] | Potency [4] | Potency [10] | max response [6] 2.13% | Potency [7]

CC/C=C\C/C=C\C/C=C\CCCCCCCC(=O)OC
inactive: Potency [8] | Potency [2] | Potency [3] | Potency [9] | Potency [5] | Potency [10] | max response [6] -12.1% | Potency [7]

CCN(CC)c1ccc(C=O)cc1
inactive: Potency [8] | Potency [3] | Potency [9] | Potency [4] | Potency [10] | Potency [7]

[Cl][Dy]([Cl])[Cl]
inactive: Potency [8] | Potency [2] | Potency [3] | Potency [9] | Potency [4] | Potency [5] | Potency [10] | max response [6] -3.97% | Potency [7]
